# Laboratory results reported in PubChem BioAssay AID1851 (National Center for Advancing Translational Sciences (NCATS), 2009).
# Where “and” joins values, the source holds several entries; their conditions need not be identical. Equal entries are not always repeated. Out of some 16,000 compounds screened, about 4,000 (25%) were called active. Roughly 26% stayed inconclusive and do not appear here. Calls follow the shape of the dose curve; as a rule, active = well fitted curve in the direction sought with a large enough effect; inconclusive = small, poorly fitted or top-dose-only effect, or effect the other way; inactive = no such curve, though single readings can be large or run the other way. These entries were drawn from the full list. Where a structure was tested more than once in an assay, its records may differ in their call.
# Molecular target: Cytochrome P450 2C9 (Homo sapiens) (UniProt P11712)
# Sequence (P11712 whole entry, looked up): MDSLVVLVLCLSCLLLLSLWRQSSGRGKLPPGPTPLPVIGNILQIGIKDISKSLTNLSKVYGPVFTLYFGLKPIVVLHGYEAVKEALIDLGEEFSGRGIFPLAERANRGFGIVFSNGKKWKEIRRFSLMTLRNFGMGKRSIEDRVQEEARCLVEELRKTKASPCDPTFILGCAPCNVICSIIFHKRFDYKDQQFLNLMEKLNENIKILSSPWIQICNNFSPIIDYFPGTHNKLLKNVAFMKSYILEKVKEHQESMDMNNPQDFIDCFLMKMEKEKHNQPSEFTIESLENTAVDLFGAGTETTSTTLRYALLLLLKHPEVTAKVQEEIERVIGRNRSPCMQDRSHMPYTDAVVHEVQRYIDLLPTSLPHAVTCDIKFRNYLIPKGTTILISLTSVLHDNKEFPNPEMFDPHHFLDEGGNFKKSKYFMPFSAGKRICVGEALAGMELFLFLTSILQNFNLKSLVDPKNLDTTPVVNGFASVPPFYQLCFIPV
# Test: Cytochrome panel assay with activity outcomes
# Details: recombinant CYP, pro-luciferin dealkylation, luminescence, p450-cyp2c9; series mostly up to 57.1 µM; activity, negative = inhibition: at the top concentration
# % is scaled to controls: 0 for no effect and ±100 for the full control effect.
Compound,"activity, negative = inhibition",AC50
N#Cc1cccc(NC(=O)N2CCCC3(CCN(C(=O)c4csnn4)CC3)C2)c1,0.0244% (inactive),–
O=C(c1ccccc1)c1ccc2nc(-c3ccc(NC(=O)c4ccccc4F)cc3)[nH]c2c1,–,4.47 µM (active)
O=S(=O)(N/N=C\c1ccc2c(c1)OCO2)c1ccc(Cl)cc1,–,1.12 µM (active)
Cc1ccc(-c2n[nH]c(=S)n2/N=C/c2cccn2C)cc1,–,12.6 µM (active)
CN1C[C@H](c2ccccc2)C(O)([C@]2(c3ccccc3)CN(C)C[C@@H](c3ccccc3)C2=O)[C@H](c2ccccc2)C1 (stereo not given in full),5.9% [at 11.4 µM] (inactive),–
Cc1cc(C)nc(Nc2ncc(O)n2-c2ccccc2)n1,-5.7% (inactive),–
COCC(=O)N1CCC2(CCCN(Cc3ccccc3)C2)CC1,-0.418% (inactive),–
COc1ccc(S(N)(=O)=O)cc1C(=O)NCCCN1CCN(c2ccc(C)cc2)CC1,-17.8% (inactive),–
COc1ccccc1Nc1nc(-c2sc(NC(=O)c3ccccc3)nc2C)cs1,–,2.24 µM (active)
O=C1C2C3C=CC(C3)C2C(=O)N1c1ncn[nH]1 (stereo not given),4.59% (inactive),–
COc1ccccc1CNC(=O)C/C(C)=N/NC(=O)Cc1ccccc1,13.2% (inactive),–
Cn1cccc1C(=O)N1CCC2(CCCN(c3ccc(-c4ccccc4)cc3)C2)CC1,–,15.8 µM (active)
O=C(COc1ccc(Cl)cc1)NCCC1=CCCCC1,–,3.98 µM (active)
NC(=O)CNCCC(c1ccccc1)c1ccccc1,14.6% (inactive),–
CCCCNC(=O)C1CC(=O)N(CCC(C)C)C1 (stereo not given),-21.3% (inactive),–
COCC(=O)N1CCC2(CCN(Cc3ccccc3OC)CC2)CC1,5.33% (inactive),–
CS(=O)(=O)Nc1cccc(-c2nc(N3CCOCC3)c3ccccc3n2)c1,-0.621% [at 2.29 µM] (inactive),–
c1ccc(CN2CC[C@@H](CNc3ncnc4ccccc34)C2)cc1,22.2% [at 11.4 µM] (inactive),–
COc1cccc(-c2nccc(NCc3cccs3)n2)c1,-26.6% [at 2.29 µM] (inactive),–
O=C(c1cc(C(F)(F)F)cc(C(F)(F)F)c1)N1CCC2(CCN(Cc3nccs3)CC2)CC1,–,12.6 µM (active)
O=C(NCCc1ccc(Cl)cc1)Nc1cccc(Cl)c1,–,3.98 µM (active)
CC(C)NC[C@@H](O)COc1ccc(CCOCC2CC2)cc1,–,inactive and 631 nM (active)
O=C(O)c1ccc(Nc2ccnc3cc(Cl)ccc23)cc1O,-1.26% [at 11.4 µM] (inactive),–

Compound,"activity, negative = inhibition",AC50
Cc1ccc(C2Nc3ccccc3C(=O)N2Cc2ccco2)cc1 (stereo not given),–,3.16 µM (active)
CC(=O)c1cc2c(cc1NC(=O)CCCC(=O)O)OCO2,–,inactive
CO[C@H]1COC(=O)[C@H](C)NC(=O)C/C=C\[C@@H](C)[C@@H](NS(=O)(=O)c2ccc(C)cc2)COC(=O)C/C=C\[C@@H]1C,-2.5% [at 11.4 µM] (inactive),–
C[N+]1(C)CCC(OC(=O)C(c2ccccc2)c2ccccc2)CC1,16.1% (inactive),–
CC(C)n1c(N2CCN(C(=O)Nc3ccccc3)CC2)nc2ccccc21,–,6.31 µM (active)
N#Cc1c(SCC(N)=O)nsc1SCc1ccccc1Cl,–,11.2 µM (active)
COC(=O)[C@H]1C[C@@H]1[C@H](NC(=O)c1cnccn1)c1ccccc1,-9.04% (inactive),–
O=C(/C=C/c1ccco1)Nc1ccc(Oc2ccccc2)cc1,–,5.01 µM (active)
C[C@@]1(C(NC(=O)c2ccc(-c3ccccc3)cc2)c2ccc(Cl)cc2)C[C@H]1C1CCCCC1 (stereo not given in full),4.8% (inactive),–
COc1ccccc1CNc1cc(-c2ccccc2C)ncn1,-15.1% [at 2.29 µM] (inactive),–
Cc1cc(C)c2cc(C#N)c(NCCOC(=O)c3ccccc3C)nc2c1,–,2.51 µM (active)
CC(=O)OC[C@@H]1O[C@@H](O/N=C2/C[C@@H](O)[C@@H](O)[C@@H]3[C@@H]4C(=O)N([C@@H](C)c5ccccc5)C(=O)[C@H]4CC[C@H]23)[C@H](OC(C)=O)[C@H](OC(C)=O)[C@@H]1OC(C)=O,10.5% [at 11.4 µM] (inactive),–
O=C(O)c1ccccc1NCn1c(=S)sc2ccccc21,-5.72% [at 11.4 µM] (inactive),–
CC(C)[C@H](NC(=O)OC(C)(C)C)[C@@H](O)CC(=O)C(C)(C)C,9.81% [at 11.4 µM] (inactive),–
O=c1[nH]c2[nH]c(=S)[nH]c(=S)c2[nH]1,–,1.26 µM (active)
COc1ccc2c(c1)Cc1sc(NC(=O)c3ccco3)nc1-2,–,10 µM (active)
COc1ccc(C(=O)N2CCC3(CC2)CCN(c2ncccn2)CC3)cc1,-29.8% (inactive),–
CC1=C(C(=O)O)N2C(=O)C(NC(=O)c3ccn(C)n3)C2SC1 (stereo not given),-1.32% (inactive),–
O=C(CCCCn1c(=O)c2ccccc2n(CC(=O)NC2CCCC2)c1=O)NC1CCCC1,–,10 µM (active)
CCOC(=O)C1CCCN(c2ncnc3c2cnn3-c2cccc(C)c2)C1 (stereo not given),–,12.6 µM (active)
CC(=O)O[C@H]1C2=CO[C@H](C)[C@H]3[C@H]4C5=C([C@H](O)[C@H]6O[C@@H]6C5=O)[C@H](O[C@H]4C)[C@@]23C(=O)[C@H]2O[C@@H]21,19.9% [at 11.4 µM] (inactive),–
COc1ccc2c(c1)CCCC21NC(=O)N(CC(N)=O)C1=O (stereo not given),-6.71% (inactive),–
CC(C)c1cccc2nc3c(c(C(C)(C)C)c12)Cn1c-3cccc1=O,–,10 µM (active)

Compound,"activity, negative = inhibition",AC50
CCCNC(=O)OC[C@H]1O[C@@H](CCO/N=C2/[C@H]3O[C@@H]3[C@@H](O)[C@H]3[C@H]2CCn2c(=O)n(-c4ccccc4)c(=O)n23)C=C[C@@H]1Oc1ccc(OC)cc1,-24.3% [at 11.4 µM] (inactive),–
CC[N+](CC)(CC)CC[C@](O)(c1ccccc1)C1CCCCC1,-9.66% [at 25.6 µM] (inactive),–
Cc1cc(NC(=O)c2ccco2)ccc1-n1cnnn1,–,10 µM (active)
Cc1cc(=O)[nH]c(SCC(=O)Nc2nc3c(s2)CCCC3)n1,–,15.8 µM (active)
CC(=O)NNc1cccc(Cl)n1,-15.4% (inactive),–
Cc1nc2cnc(Oc3cccc(Cl)c3)nc2n(C2CC2)c1=O,–,12.6 µM (active)
CSC(N)=NCCC[C@@H](N)C(=O)O,-9.74% (inactive),–
C/C(CCN1CCCc2nc(C)c(C)cc21)=N\OC[C@@H](C)[C@H](OCc1ccccc1)C(C)C,24.5% [at 11.4 µM] (inactive),–
c1nc(NCCN2CCOCC2)c2cc(-c3ccoc3)ccc2n1,-2.85% [at 2.29 µM] (inactive),–
Cc1ncc(CSC(=N)N)n1Cc1ccccc1,-16.1% [at 11.4 µM] (inactive),–
Cc1cnn(CCC(=O)NNC(=S)Nc2ccc(F)cc2)c1,-25.6% (inactive),–
CCOC(=O)c1sc2nc3c(cc2c1N)COC(C(C)C)C3 (stereo not given),-14.7% (inactive),–
O=C1CSc2ccc(C(=O)NCCC3=CCCCC3)cc2N1,-25.7% (inactive),–
CN1CCN(c2ccc([N+](=O)[O-])cc2NC(=O)c2ccccc2Cl)CC1,-17% (inactive),–
Cc1ccc(NC(=O)c2ccc(NCC3CCCO3)c([N+](=O)[O-])c2)cc1Cl (stereo not given),–,1.12 µM (active)
c1cnc(Nc2nc(-c3ccc4ccccc4c3)cs2)nc1,-7.88% (inactive),–
COCCCN1C(=O)C(=O)/C(=C(/O)c2ccc(OC)cc2C)C1c1cccnc1 (stereo not given),–,inactive
Cn1ncc(C#N)c1/N=C/N1CCCCCC1,-21.1% (inactive),–
CC(=O)NN1C(=O)c2ccc(Oc3ccc([N+](=O)[O-])cc3)cc2C1=O,-23.4% (inactive),–
O=C(O)/C=C\C(=O)N1Cc2cc3ccccc3nc2C1,10.3% [at 11.4 µM] (inactive),–
CCC(=O)NNC(=O)CCC(=O)Nc1ccccc1,-5.57% (inactive),–
CCC(=O)Nc1nnc(C(C)(C)C)s1,-24.6% (inactive),–
CCOC(=O)N1CCN(S(=O)(=O)Cc2ccccc2)CC1,-29.3% (inactive),–

Compound,"activity, negative = inhibition",AC50
COc1ccc2[nH]cc(CCNc3ccnc(-c4ccccc4C(F)(F)F)n3)c2c1,-28.2% [at 2.29 µM] (inactive),–
C/C(=N\NC(=S)Nc1cccc(C)c1)c1ccccc1,–,6.31 µM (active)
COc1ccc(C/C(N)=N/OC(=O)Cc2ccccc2)cc1OC,5.49% (inactive),–
O=C(CCCc1ccccc1)N1CCN(c2ccc([N+](=O)[O-])cc2)CC1,-23.7% (inactive),–
CCN(CC)CCNC(=O)C(C)c1nn(C)c(=O)c2ccccc12 (stereo not given),-0.184% (inactive),–
Cc1c(N(C)CS(=O)(=O)O)c(=O)n(-c2ccccc2)n1C,-0.666% [at 25.6 µM] (inactive),–
C/C(=N\NC(=O)COc1ccc([N+](=O)[O-])cc1)C(C)(C)C,-13.3% (inactive),–
N#Cc1ccc(-c2ccc(F)cc2)nc1Oc1ccc(Cl)c(Cl)c1,-18.5% (inactive),–
O=C(Nc1ncc(Cc2ccccc2)s1)C1COc2ccccc2O1 (stereo not given),–,6.31 µM (active)
CC1=C(C(=O)Nc2cccnc2)C(c2cccnc2)n2nc(-c3cccs3)nc2N1 (stereo not given),–,8.91 µM (active)
CCOC(=O)C1C(=O)C=C(c2ccc(NS(C)(=O)=O)cc2)CC1c1ccco1 (stereo not given),–,4.47 µM (active)
CCCCCCCCC(=O)N/N=C/c1ccccn1,-23.2% (inactive),–
CC(C)CO/N=C1/C[C@@H](O)[C@@H](O)[C@@H]2[C@@H]3C(=O)N([C@@H](C)c4ccccc4)C(=O)[C@H]3CC[C@H]12,-8.59% [at 11.4 µM] (inactive),–
CCN(CC(=O)Nc1ccc([N+](=O)[O-])cc1OC)c1ccccc1,–,2.82 µM (active)
Cc1nn(-c2ccccc2)c(C)c1/C=N/NC(=O)c1cc(-c2ccc(Cl)s2)[nH]n1,–,7.94 µM (active)
CCS(=O)(=O)N1CCC(C(=O)NCCCN2CCCC2)CC1,14.5% (inactive),–
O=c1nc(N2CCCCCC2)nc(N2CCCCCC2)[nH]1,-2.89% (inactive),–
CCOC(=O)CC(NC(=O)c1cccs1)c1ccc(OCC)cc1 (stereo not given),–,3.55 µM (active)
COC(=O)c1ccc(N2CCN(c3ccccc3)CC2)c(NC(=O)C2CC2)c1,-15.9% (inactive),–
CC(C)=CCC/C(C)=C/CO/N=C1/C[C@@H](O)[C@@H](O)[C@@H]2[C@H]3C(=O)N(c4ccc(F)cc4F)C(=O)[C@@H]3CC[C@H]12,18.9% [at 11.4 µM] (inactive),–
NNC(=O)c1ccncc1,-14.5% [at 25.6 µM] (inactive),–
